“And” between values parts separate entries of the source, which are not always exact repeats. Equal entries are not always repeated. Inconclusive results are not listed. The source made the active and inactive calls. Rule for the calls: active = hit-call score of the fitted dose curve at least 0.9, where 1 is the maximum; inconclusive = response in the unintended direction; inactive = score below 0.9.
Biological target: Luciferin 4-monooxygenase (Photinus pyralis) (UniProt P08659)
Test: CCTE_Simmons_QuantiLum_inhib_2: CCTE's Firefly Luciferase Inhibition Assay, Simmons Lab (AID 2283767);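 for AC50: potency for inhibitors that lower luciferase luminescence relative to DMSO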
Description: CCTE_Simmons_QuantiLum_inhib_2 is a biochemical, single-readout assay that uses purified luciferase enzyme in a cell-free assay.Measurements were taken 0.5 hour after chemical dosing in a 384-well plate.CCTE_Simmons_QuantiLum_inhib_2 is the assay component measured from the CCTE_Simmons_QuantiLum_inhib_2 assay. It is designed to make measurements of enzyme activity, a form of enzyme reporter, as detected with bioluminescence signals by Luciferase-coupled Quantilum levels technology. This is a secondary assay to CCTE_Simmons_AUR_TPO to evaluate nonspecific enzyme inhibition.Data from the assay component CCTE_Simmons_QuantiLum_inhib_2 was analyzed at the endpoint, CCTE_Simmons_QuantiLum_inhib_2, in the positive analysis fitting direction relative to DMSO as the negative control and baseline of activity. Using a type of enzyme reporter, measures of enzyme activity for loss-of-signal activity can be used to understand inhibition of firefly luciferase. This is an assay endpoint to indicate nonspecific protein inhibition for comparison to aeid 1508 for thyroperoxidase inhibition. To generalize the intended target to other relatable targets, this assay endpoint is annotated to the oxidoreductase intended target family, where the subfamily is monooxygenase.
Quanti-Lum recombinant luciferase (Promega; Madison, Wisconsin) was diluted to 76.9 ng/ml with 200mM potassium phosphate buffer supplemented with 1 mg/ml bovine serum albumin and 65ul (5ng recombinant luciferase) per well was dispensed into opaque, white 384-well plates (Greiner, BioExpress) using an automated liquid handler (BioTek MicroFlo) with a plastic 5 ul tubing cassette. Test compounds were administered using the HDRT as described earlier to achieve a 0.5% final DMSO concentration. Microplates were incubated at 37C in the dark for 30min to mimic the AUR-TPO assay conditions. Luciferase detection reagent (25 ul per well; 9.2 mM dithiothreitol, 75uM Coenzyme A, 147uM dATP, 150uM D-luciferin, 8.9 mM Tricine, 297uM (MgCO3)4.Mg(OH)2.5H20, 742uM MgSO4, 27.8uM EDTA, pH 7.8, final assay concentrations) was then added using a BMG Clariostar plate reader equipped with syringe injectors (BMG LabTech; GmbH). Plates were read using a kinetic luminescence protocol (top read) whereby each well was individually injected with luciferase detection reagent immediately prior to measurement. Three biological replicates of technical singles were run for every chemical concentration tested. A titrated range of LUCINH2 served as a positive control on each plate of the luciferase inhibition screening assay. Test chemicals were administered as a titrated series of 8 concentrations from 5 nM up to 87.5 uM [final] for 30 minutes prior to single endpoint detection. Dimethylsulfoxide [DMSO] was used as the vehicle control. Luciferase Inhibitor I [2-(5-(2-Methoxyphenyl)-1,2,4-oxadiazol-3-yl)pyridine] was used as the positive control and was administered as a titrated series of 8 concentrations from 1 nM up to 100 uM [final].

Luciferin 4-monooxygenase (Photinus pyralis), sequence (P08659 whole entry, looked up): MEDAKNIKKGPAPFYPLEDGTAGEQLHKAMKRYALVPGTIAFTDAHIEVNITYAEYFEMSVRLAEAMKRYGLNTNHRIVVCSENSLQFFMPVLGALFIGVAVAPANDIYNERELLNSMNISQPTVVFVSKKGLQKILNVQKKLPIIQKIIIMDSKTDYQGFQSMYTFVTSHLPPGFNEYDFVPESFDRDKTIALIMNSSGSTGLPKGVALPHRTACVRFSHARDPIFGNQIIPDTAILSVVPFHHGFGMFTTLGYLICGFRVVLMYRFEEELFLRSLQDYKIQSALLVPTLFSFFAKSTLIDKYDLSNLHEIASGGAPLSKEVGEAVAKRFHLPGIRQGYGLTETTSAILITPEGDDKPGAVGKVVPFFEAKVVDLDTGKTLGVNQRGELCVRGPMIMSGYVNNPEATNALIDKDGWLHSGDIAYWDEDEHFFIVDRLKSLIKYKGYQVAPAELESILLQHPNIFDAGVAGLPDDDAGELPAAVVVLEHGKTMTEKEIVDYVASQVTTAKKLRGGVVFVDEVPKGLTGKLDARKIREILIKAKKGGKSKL

Row | Structure (SMILES) | outcome | AC50
1 | CN(C)c1ccc(C(=N)c2ccc(N(C)C)cc2)cc1 | inactive | 
2 | CCCCCCCC[N+](C)(CCCCCCCC)CCCCCCCC |  | 86 µM (active)
3 | c1ccc2c(c1)ccc1cc3c(ccc4ccccc43)cc12 |  | 0.105 µM (active)
4 | CCCCCCCCCCCCCOP(=O)(O)O | inactive | 
5 | O=S(=O)(O)c1ccccc1C=Cc1ccc(-c2ccc(C=Cc3ccccc3S(=O)(=O)O)cc2)cc1 | inactive | 
6 | CNC(=S)NN | inactive | 
7 | CC(C)(C)c1ccc(-c2ccc(C(C)(C)C)cc2)cc1 | inactive | 
8 | C1CN(SSN2CCOCC2)CCO1 | inactive | 
9 | CCCCC/C=C\C/C=C\CCCCCCCC(=O)OC | inactive | 
10 | O=S1(=O)OC(c2ccc(O)cc2)(c2ccc(O)cc2)c2ccccc21 |  | 36.6 µM (active) and 21.5 µM (active)
11 | CCN(CCC#N)c1ccc(N=Nc2c(Cl)cc([N+](=O)[O-])cc2Cl)cc1 |  | 53.8 µM (active)
12 | O=C(c1ccccc1)c1ccc(O)c(O)c1O | inactive | 
13 | Cc1ccc(N/N=c2\c(=O)cc/c(=N/Nc3ccc(S(=O)(=O)O)cc3)c2=O)c(C)c1 |  | 53.8 µM (active)
14 | COC(=O)c1c(C)cc(O)c(C)c1O | inactive | 
15 | CC/C=C\C/C=C\C/C=C\CCCCCCCC(=O)O | inactive | 
16 | C1=Cc2ccccc2C1 | inactive | 
17 | CC(C)(C)c1ccc(N)cc1 | inactive | 

Reference: PubChem BioAssay (EPA / NIEHS)
